Experimental data reported in the supplement of paper PMC12067093, “Discovery and optimisation of a covalent ligand for TRIM25 and its application to targeted protein ubiquitination” (Chemical Science, 2025).
The full data set covers some 21,000 targets. This sample favours those with the largest changes.

Compound: Cc1cc(ccc1-c1ccccc1)C(=O)N1CCCN(CC1)C(=O)CCl [compound 10]
Experiment: probe-labelled cysteine peptide fold change vs DMSO (competition) (log2 fold change); higher = less target engagement (more negative = stronger competition)
Details: THP-1, incubation time: 4 h
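Note: competitive profiling in live THP-1 cells: cysteine peptides tagged with an iodoacetamide desthiobiotin (IA-DTB) probe, intensity after compound treatment relative to DMSO-treated cells.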

Target	probe-labelled cysteine peptide fold change (10 µM)	probe-labelled cysteine peptide fold change (50 µM)
GRN_P28799_178_CITPTGTHPLAK (UniProt P28799)	-0.279	-0.341
HDAC10_Q969S8_508_LLCVALGQLDRPPDLAHDGR (UniProt Q969S8)	0.15	0.0528
GIT1_Q9Y2X7_576_KGVSASAVPFTPSSPLLSCSQEGSR (UniProt Q9Y2X7)	-0.316	-0.788
FTSJ3_Q8IY81_293_VCCQDIR (UniProt Q8IY81)	0.217	-0.481
HGS_O14964_212_VCEPCYEQLNR (UniProt O14964)	0.0236	-0.13
HCK_P08631_241_LSVPCMSSK (UniProt P08631)	-0.0986	0.102
FKBP3_Q00688_133_KGDVVHCWYTGTLQDGTVFDTNIQTSAK (UniProt Q00688)	0.106	-0.0529
GEMIN5_Q8TEQ6_1421_NEPEVEAEQPLCSSQSQCK (UniProt Q8TEQ6)	0.068	-0.124
GTF3C4_Q9UKN8_376_CVPLYHPYQK (UniProt Q9UKN8)	0.0788	0.144
GPD1L_Q8N335_216_NIVAVGAGFCDGLR (UniProt Q8N335)	-0.0284	0.115
GATD3B_A0A0B4J2D5_176+177_EFHQAGKPIGLCCIAPVLAAK<|>GATD3A_P0DPI2_176+177_EFHQAGKPIGLCCIAPVLAAK (UniProt P0DPI2)	-1.14	-2.38
GLOD4_Q9HC38-2_41_VLRHEEFEEGCK (UniProt Q9HC38)	-0.835	-1.19
HELZ_P42694_100_AVLCCMQLK (UniProt P42694)	-0.406	-1.27
GLRX_P35754_26_VVVFIKPTCPYCR (UniProt P35754)	-1.05	-3.44
GOLGA2_Q08379_984_ERPGLGSNPCIPFFYR (UniProt Q08379)	-0.149	-0.0471
GTPBP3_Q969Y2_188_QLDGELGHLCR (UniProt Q969Y2)	-0.0966	-0.00935
HERC2_O95714_1037_ISSCLDFEQHSR (UniProt O95714)	0.0441	0.321
HDAC6_Q9UBN7_539_PATEAELLTCHSAEYVGHLR (UniProt Q9UBN7)	-0.137	0.302
GLA_P06280_56_FMCNLDCQEEPDSCISEK (UniProt P06280)	0.07	-0.0872

Target	probe-labelled cysteine peptide fold change (10 µM)	probe-labelled cysteine peptide fold change (50 µM)
GNB1_P62873_148+149_ELAGHTGYLSCCR (UniProt P62873)	-0.185	-0.407
FHL1_Q13642_150_GEDFYCVTCHETK (UniProt Q13642)	0.107	-0.0472
GATM_P50440_50_NSCAADDK (UniProt P50440)	-0.478	-1.27
FLCN_Q8NFG4_215_VFEAEQFGCPQR (UniProt Q8NFG4)	-0.0204	-0.54
HINT3_Q9NQE9_66+73_QDPGTELLHCENEDLICFK (UniProt Q9NQE9)	-0.386	-0.532
HAUS2_Q9NVX0_89_CHTLQSMNNHLEAVLK (UniProt Q9NVX0)	0.0751	-0.239
HBS1L_Q9Y450_84_LYSCLDHMR (UniProt Q9Y450)	0.0793	-0.0662
GRHPR_Q9UBQ7_288_NCVILPHIGSATHR (UniProt Q9UBQ7)	0.293	0.0427
FLAD1_Q8NFF5_338_LTLDSEEEGPLEECLAYLTAR (UniProt Q8NFF5)	-0.0485	0.177
FHOD1_Q9Y613_43_APTCSLDGALPLGAQIPAVHR (UniProt Q9Y613)	-0.105	0.425
GALNT7_Q86SF2_545_GFETAYCIDSMGK (UniProt Q86SF2)	-0.0613	0.095
GPAA1_O43292_266_GGLLCTLQGK (UniProt O43292)	-0.168	-0.0244
HINT1_P49773_38_CLAFHDISPQAPTHFLVIPK (UniProt P49773)	0.0727	0.0613
HELZ_P42694_101_AVLCCMQLK (UniProt P42694)	-0.198	-1.11
HDAC4_P56524_777_LAVGCVVELVFK (UniProt P56524)	0.157	0.082
GBF1_Q92538_1707_IDCFLPHLRDELFK (UniProt Q92538)	-0.0239	-0.111
GNB1_P62873_294_LLLAGYDDFNCNVWDALK (UniProt P62873)	0.0699	0.17
GTF2I_P78347_475_MVDQLFCK (UniProt P78347)	-0.213	0.51
FRMD8_Q9BZ67_206_LDSFLPAHLCK (UniProt Q9BZ67)	-0.0859	-0.347

Target	probe-labelled cysteine peptide fold change (10 µM)	probe-labelled cysteine peptide fold change (50 µM)
HDAC5_Q9UQL6_982_CFGHLTR (UniProt Q9UQL6)	0.138	-0.104
GPX1_P07203_78_GLVVLGFPCNQFGHQENAKNEEILNSLK (UniProt P07203)	-0.208	-1.3
HLA-C_P04222_345+364_GGSCSQAASSNSAQGSDESLIACKA (UniProt P04222)	-0.638	-1.66
GTF3A_Q92664_191_AHEGYVCQK (UniProt Q92664)	0.112	-0.151
HAUS6_Q7Z4H7_662_VISDCECVPQK (UniProt Q7Z4H7)	0.0385	-0.547
GNL1_P36915_365_YKDGVVTIGCVGFPNVGK (UniProt P36915)	-0.0143	-0.869
HEATR5A_Q86XA9_1635_QIICAAQEHVK (UniProt Q86XA9)	0.0658	0.171
GFM2_Q969S9_248_LLWNCNSNDGK (UniProt Q969S9)	-0.353	-0.937
GATM_P50440_131_KAVAEIEEMCNILK (UniProt P50440)	-0.0751	-0.22
GOLGA3_Q08378_769_LGELQGEAASREDTICLLQNEK (UniProt Q08378)	-0.084	-0.193
HEATR3_Q7Z4Q2_57_ECACAGLAR (UniProt Q7Z4Q2)	-1.43	-4.94
HDAC8_Q9BY41_153_KDEASGFCYLNDAVLGILR (UniProt Q9BY41)	-0.0393	0.0564
FYCO1_Q9BQS8_293_LTCLVAELQK (UniProt Q9BQS8)	0.0275	0.224
GPATCH1_Q9BRR8_485_AQLSPAAAAGHCSWNMALGGGTATLK (UniProt Q9BRR8)	-0.0776	-1.25
HK3_P52790_190_CSGVEGQDVVQLLR (UniProt P52790)	0.199	-0.106
HK3_P52790_840_AAQLCGAGVAAVVEK (UniProt P52790)	0.169	-0.0558
HDHD5_Q9BXW7_392_DLCFSPGLMEASHVVNDVNEAVQLVFRK (UniProt Q9BXW7)	-0.183	-1.22
GABPA_Q06546_69_LQCSLDAHEICLQDIQLDPER (UniProt Q06546)	0.331	-0.0571
